Screening results: PubChem, National Center for Advancing Translational Sciences (NCATS)
HEK293 tox: kills HEK 293 cells | HEK 293 viability, ATP luminescence (CellTiter-Glo), 48-72 h | Potency, µM (series often up to 115 µM), for inactives: at the highest dose activity change, negative = cytotoxicity, usual class: inhibitors | 94,000 tested, 6.6% active | AID 1345083; note: nearly all actives have a fitted effect of over 60% in size
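HEK 293 cells at 250 cells/well were exposed to compounds by pintool transfer for 48 or 72 hr at 37 degree Celsius, 5% CO2. Viability was read as ATP-coupled luminescence with CellTiter-Glo after 10 min at room temperature.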
NIH3T3 tox: kills NIH 3T3 cells | AID 1345082 | Potency, µM (series often up to 96.7 µM), for the others: at the top dose activity change, negative = cytotoxicity, actives largely listed as inhibitors | 94,000 tested, 4.3% active | NIH 3T3 viability, CellTiter-Glo ATP luminescence, 48-72 h; note: nearly all actives have a fitted effect of over 55% in size
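Viability of NIH 3T3 cells after 48 or 72 hr compound treatment at 37 °C was assessed by CellTiter-Glo, with luminescence imaged following a 10 min room-temperature step.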
hNpr1 antagonist: human Npr1 receptor antagonism | HEK293 hNpr1 GloSensor cGMP, ANP-stimulated luminescence | Potency, µM (doses to about 46.3 µM), inactives show at the highest dose activity change, negative = inhibition, actives largely listed as inhibitors | 76,000 tested, 1.6% active | AID 1347048; calls by dose curve; note: nearly all actives have a fitted effect of over 60% in size
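HEK293 cells stably expressing human Npr1 and cGMP GloSensor pGS-40F, loaded 2 h with 2% GloSensor reagent, given compound 30 min at room temperature. Luminescence read before and 20 min after 0.1 nM hNppA.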
Luciferase inh: blocks purified firefly luciferase enzyme activity. P08659. purified P. pyralis luciferase, luminescence, biochemical. Potency, µM (titrated, usually from 115 µM), most hits filed as inhibitors. 76,000 tested, 2.5% active. AID 1347043; note: nearly all actives have a fitted effect of over 65% in size
Target sequence (P08659 whole entry, looked up): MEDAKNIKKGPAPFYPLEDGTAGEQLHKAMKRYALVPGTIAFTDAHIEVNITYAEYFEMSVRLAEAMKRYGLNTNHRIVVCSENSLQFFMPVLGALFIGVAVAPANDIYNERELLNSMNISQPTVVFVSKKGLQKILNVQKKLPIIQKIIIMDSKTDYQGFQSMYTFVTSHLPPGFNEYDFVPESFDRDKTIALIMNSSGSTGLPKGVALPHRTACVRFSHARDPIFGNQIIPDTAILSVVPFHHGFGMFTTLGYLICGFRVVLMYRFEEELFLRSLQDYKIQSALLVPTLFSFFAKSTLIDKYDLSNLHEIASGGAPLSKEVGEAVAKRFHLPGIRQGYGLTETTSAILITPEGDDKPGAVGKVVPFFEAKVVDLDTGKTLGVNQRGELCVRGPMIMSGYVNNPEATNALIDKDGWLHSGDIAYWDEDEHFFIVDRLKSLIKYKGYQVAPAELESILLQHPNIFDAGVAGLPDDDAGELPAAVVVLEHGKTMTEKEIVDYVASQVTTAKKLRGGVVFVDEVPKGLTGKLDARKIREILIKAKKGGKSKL
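Biochemical qHTS: compound (6-point titration) added to 10uM D-luciferin plus 10uM ATP in Tris acetate pH 7.5 buffer with Mg, Tween-20 and BSA, then purified enzyme at 10nM; light output imaged.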
Numbers without * were called inactive; [ ] = another dose, or the depositor's remark. Rows were chosen to be rich in hits. Some 11% of all compounds tested hit in one or more screens of this group. Unless noted, calls come from the whole dose curve; as a rule, active = well fitted curve in the direction sought with a large enough effect; inconclusive = small, poorly fitted or top-dose-only effect, or another doubt; inactive = no such curve, though single readings can be large; an effect the other way counts as inactive or inconclusive. % is set by controls: 0 for no effect and ±100 for the full control effect; potency is the fitted concentration of half-maximal effect.

COCCOC1CCN(C(=O)c2cccc3[nH]ccc23)CC1 was read as HEK293 tox 16%, NIH3T3 tox inactive, hNpr1 antagonist 0% and Luciferase inh inactive.
Screening COc1ccccc1-c1cccc(CN2CCC(NC(=O)N(C)C)CC2)c1 returned HEK293 tox 79µM* and NIH3T3 tox inconclusive.
`CC1CCCN(c2ncnc3c2CN(c2cccnc2)C(=O)CN3C)C1` (stereo not drawn) gave HEK293 tox -24%, NIH3T3 tox -17%, hNpr1 antagonist 9% and Luciferase inh inactive.
O=C(c1nc(-c2ccc(Cl)cc2)c2ccccn12)N1CCCC1 was read as HEK293 tox inconclusive, NIH3T3 tox inconclusive, hNpr1 antagonist 0%[70.6 µM] and Luciferase inh 45µM*.
For O=C1Nc2ccccc2C12CCN([S+](=O)([O-])c1ccsc1)CC2 the results were HEK293 tox 45µM*, NIH3T3 tox -8%, hNpr1 antagonist -28% and Luciferase inh inactive.
For Cc1ccccc1NC(=O)Cn1c(-c2cccc(Cl)c2)nc(C)c(CCO)c1=O the results were HEK293 tox inconclusive, NIH3T3 tox inconclusive, hNpr1 antagonist -3% and Luciferase inh inactive.
`COC1CN(c2cccc(F)c2)C12CCN(S(=O)(=O)c1cccs1)CC2` (stereo not drawn) gave HEK293 tox 18µM* and NIH3T3 tox inconclusive.
Screening Cn1ccc2c(C(=O)NCc3cccnc3)nc(-c3ccc(CO)cc3)cc21 returned HEK293 tox -2%[172 µM], NIH3T3 tox 45µM*, hNpr1 antagonist 0%[70.6 µM] and Luciferase inh inactive.
`Cc1nc(N2CCC(C(=O)NCc3ccccc3Cl)CC2)cc(C(F)(F)F)n1` gave HEK293 tox inconclusive, NIH3T3 tox inconclusive, hNpr1 antagonist inconclusive and Luciferase inh inactive.
Screening Cc1nc2cccnc2n1CC1CCCN(S(=O)(=O)Cc2ccc(Cl)cc2)C1 (stereo not drawn) returned HEK293 tox 32µM*, NIH3T3 tox inconclusive, hNpr1 antagonist inconclusive and Luciferase inh inactive.
For COc1cccc(CN2CCCCCNC(=O)CC2c2ccccc2)c1OC (stereo not drawn) the results were HEK293 tox inconclusive, NIH3T3 tox inconclusive, hNpr1 antagonist 2% and Luciferase inh inactive.
Cn1cc(CN2CCOC[C@H]2c2ncc(-c3ccc(F)cc3F)[nH]2)c2ccccc21 was read as HEK293 tox 50µM*, NIH3T3 tox 50µM*, hNpr1 antagonist -27%[70.6 µM] and Luciferase inh inactive.
Screening CC(C)OCCCNC(=O)C1CCCN1Cc1ccc(-c2cncnc2)cc1 (stereo not drawn) returned HEK293 tox -1% and NIH3T3 tox -16%.
Screening NC(=O)c1cccc(-c2ccc3c(n2)CN(Cc2nc4ccccc4s2)C(=O)CO3)c1 returned HEK293 tox 79µM*, NIH3T3 tox inconclusive, hNpr1 antagonist -21%[70.6 µM] and Luciferase inh inactive.
COc1cccc(-c2cnc3[nH]cc(CC(N)=O)c3c2)c1 was read as HEK293 tox -19%[230 µM], NIH3T3 tox 71µM*, hNpr1 antagonist -19%[70.6 µM] and Luciferase inh 89µM*.
COc1ccc(-c2noc(-c3cccn3CC(=O)N(C)c3ccccc3)n2)cc1F was read as HEK293 tox 7%, NIH3T3 tox inactive, hNpr1 antagonist -1% and Luciferase inh inactive.
For Cn1ncc2c(C(=O)NCCc3ccccc3F)cc(-c3ccc(F)cc3)nc21 the results were HEK293 tox 32µM* and NIH3T3 tox inconclusive.
For COc1ccccc1-c1cccc(CN2CCC(N[S+](=O)([O-])c3ccc(C)cc3)CC2)c1 the results were HEK293 tox 35µM* and NIH3T3 tox inconclusive.
Screening CCc1ccc(N2CC(c3noc(-c4cccc(OC)c4OC)n3)CC2=O)cc1 (stereo not drawn) returned HEK293 tox 79µM*, NIH3T3 tox 28µM*, hNpr1 antagonist 3% and Luciferase inh inactive.
`O=C(NC1CCCN(c2ccc3nnc(-c4ccccc4)n3n2)C1)c1ccc(F)cc1` (stereo not drawn) gave HEK293 tox inactive and NIH3T3 tox -26%.
For O=C1CO[C@H]2CCN(Cc3ccncc3Cl)CC[C@@H]2N1c1ccccc1 the results were HEK293 tox 45µM*, NIH3T3 tox 79µM*, hNpr1 antagonist -6%[70.6 µM] and Luciferase inh inactive.
Screening CCOC(=O)C1CCN(Cc2nnc3cc(-c4nc(-c5ccccc5)no4)ccn23)CC1 returned HEK293 tox 0%, NIH3T3 tox -12%, hNpr1 antagonist -7% and Luciferase inh inactive.
COCCO[C@H]1C(=O)N(C2CCN(Cc3ccc(O)cc3)CC2)[C@H]1c1ccncc1 was read as HEK293 tox 2%, NIH3T3 tox -14%, hNpr1 antagonist 4% and Luciferase inh inactive.
O=C(NC1CCCCC1)N1CCC(Oc2ncccc2C(=O)N2CCCCC2)C1 (stereo not drawn) was read as HEK293 tox 8%, NIH3T3 tox -4%, hNpr1 antagonist 0% and Luciferase inh inactive.
`COc1ccc(CN[C@H]2C[C@@H](Cc3cc(CN(C)c4ccccc4)on3)C2(C)C)cc1` gave HEK293 tox 28µM*, NIH3T3 tox inconclusive, hNpr1 antagonist -30%[70.6 µM] and Luciferase inh inactive.
COc1ccc(C(=O)NC2CCN(c3cc(-c4ccc(Cl)cc4)[nH]n3)CC2)c(C)c1 was read as HEK293 tox inconclusive, NIH3T3 tox inconclusive, hNpr1 antagonist inconclusive and Luciferase inh inactive.
Screening O=C(NCCCc1ccccc1)c1cc2n(n1)CC(c1ccc3c(c1)OCO3)OC2 (stereo not drawn) returned HEK293 tox inconclusive, NIH3T3 tox 28µM*, hNpr1 antagonist -23% and Luciferase inh inactive.
For N#Cc1ccc(C(=O)N2CCCC(n3cc(-c4nc(-c5ccccc5)no4)nn3)C2)cc1 (stereo not drawn) the results were HEK293 tox inconclusive, NIH3T3 tox -23%, hNpr1 antagonist 11µM* and Luciferase inh inconclusive.
COc1ccc(-c2cc(N3CCCN(C(=O)C(C)c4ccccc4)CC3)n[nH]2)cc1 (stereo not drawn) was read as HEK293 tox 79µM*, NIH3T3 tox inconclusive, hNpr1 antagonist -2% and Luciferase inh inactive.
Screening CN(Cc1cccc(N2CCN(C(=O)OC(C)(C)C)CC2)c1F)[S+](C)(=O)[O-] returned HEK293 tox 79µM* and NIH3T3 tox inconclusive.
For CNC(=O)[C@@H]1C[C@H](Oc2ccccc2)CN1C(=O)CCc1nc2ccccc2[nH]1 the results were HEK293 tox -16%, NIH3T3 tox -16%, hNpr1 antagonist 3% and Luciferase inh inactive.
Screening N#Cc1ccc(C(=O)NC2CCN(c3cc(-c4ccccc4)[nH]n3)CC2)cc1 returned HEK293 tox inconclusive, NIH3T3 tox inconclusive, hNpr1 antagonist 0% and Luciferase inh inactive.
For COCCN1C(=O)c2ccccc2C(C(=O)Nc2nc3ccccc3[nH]2)C12CCCC2 (stereo not drawn) the results were HEK293 tox 5%, NIH3T3 tox -4%, hNpr1 antagonist 5% and Luciferase inh inactive.
COc1cccc(C(O)c2nc(C(=O)NCc3ccco3)c(C)o2)c1 (stereo not drawn) was read as HEK293 tox -41%[172 µM], NIH3T3 tox inconclusive, hNpr1 antagonist -5%[70.6 µM] and Luciferase inh inactive.
